Screening data deposited in PubChem by National Center for Advancing Translational Sciences (NCATS).
This is a sample that favours compounds with a hit; in the whole collection about 12% have one here.
HP1b chromo inh: HP1-beta chromodomain-methylated histone interaction inhibition. AlphaScreen HP1-beta / biotin-H3K9me3 peptide binding. AID 540317. actives 0.56% (n = 390,000). Potency, µM (titrated, usually from 114 µM), inactives show at the highest dose activity change, negative = inhibition, actives largely listed as inhibitors. P83916; further: potency means the concentration at half of the fitted maximal effect; nearly all actives have a fitted effect of over 70% in size
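HP1-beta protein (50 nM final) preincubated 30 min at room temperature with biotinylated H3(1-18)K9me3 peptide (50 nM) in PBS pH 7.4, 0.01% Tween-20, then compound added for 30 min. AlphaScreen streptavidin donor/nickel chelate acceptor beads (10 ug/mL final), 30 min dark, luminescence read.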
BAZ2B block: BAZ2B (human) inhibition; Potency, µM (highest dose often 114 µM), without a hit: at the top dose activity change, negative = inhibition, hits mostly inhibitors; actives 4.4% (n = 360,000); Q9UIF8; AID 504333; AlphaScreen BAZ2B-H3K14Ac peptide displacement; further: potency means the concentration at half of the fitted maximal effect; on the % scale 0 is the no-effect control and ±100 the full control effect; nearly all actives have a fitted effect of over 60% in size
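In this displacement format the biotinylated H3(5-23) peptide acetylated at Lys14 serves as ligand at 50 nM, with BAZ2B at 50 nM in PBS pH 7.4 containing 0.01% Tween-20. Donor and acceptor beads are 10 ug/mL final.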
JMJD2A Tudor: blocks the human JMJD2A Tudor domain; O75164; AlphaScreen JMJD2A-Tudor / H3K4me3 peptide binding; Potency, µM (top dose mostly 114 µM), for inactives: at the top dose activity change, negative = inhibition, hits mostly inhibitors; actives 4.4% (n = 390,000); further: potency means the concentration at half of the fitted maximal effect; on the % scale 0 is the no-effect control and ±100 the full control effect; nearly all actives have a fitted effect of over 50% in size
PLK1 PBD inh: blocks phosphopeptide binding to human PLK1 polo-box domain; Potency, µM, without a hit: max response, negative = inhibition, most hits filed as inhibitors; AID 720504; Plk1 PBD binding of FITC phosphopeptide, fluorescence polarization; P53350; actives 2.8% (n = 360,000); further: potency means the concentration at half of the fitted maximal effect; series mostly up to about 57 µM; on the % scale 0 is the no-effect control and ±100 the full control effect; nearly all actives have a fitted effect of over 65% in size
PI5P4K alpha inh: PI5P4K alpha (human) kinase inhibition; max response, %; PI5P4Kalpha enzyme, ADP-Glo luminescence, 60 min; hits give low values; P48426; actives 1.2% (n = 330,000); active means max response of -50% or lower; inconclusive means between -30% and -50%; inactive means -30% or higher; further: value at the top dose of about 77 µM; on the % scale 0 is the no-effect control and ±100 the full control effect
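Luminescence from ADP-Glo served as readout of PI5P4Kalpha activity in a qHTS format. Reaction: enzyme, substrate, compound, ATP at 5 microM final, 60 min at RT.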
G9a inh: inhibitors of human histone lysine methyltransferase G9a; actives 8.8% (n = 350,000); G9a H3K9 monomethylation, AlphaScreen, 2 h; Potency, µM (doses to about 102 µM), for the others: at the highest dose activity, negative = inhibition, hits mostly inhibitors; further: potency means the concentration at half of the fitted maximal effect; on the % scale 0 is the no-effect control and ±100 the full control effect; nearly all actives have a fitted effect of over 75% in size
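Enzyme 20 nM + cpd, 15 min RT; add b-H3K9 pep 500 nM / SAM 20 uM; 2 h RT; anti-H3K9me1 Ab 0.5 ug/mL + SA donor / anti-rabbit acceptor beads 20 ug/mL each, 10 min; AlphaScreen read.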
An asterisk follows results filed as active; [ ] = remark or other dose. Unless noted, the call rests on the fitted dose curve; in most records, active means well fitted curve in the direction sought with a large enough effect; inconclusive means small, poorly fitted or top-dose-only effect, or another doubt; inactive means no such curve, though single readings can be large; an effect the other way counts as inactive or inconclusive.

For Cc1cc(N/N=C(/CCC(=O)O)C(=O)O)nc2ccccc12 the results were HP1b chromo inh 35%, BAZ2B block inconclusive, JMJD2A Tudor inconclusive, PLK1 PBD inh -8%, PI5P4K alpha inh 4 and G9a inh 3.2µM*.
Screening CCOC(=O)CSc1ccc(S(=O)(=O)N(C)C2CCCCC2)cc1[N+](=O)[O-] returned HP1b chromo inh -20%, BAZ2B block inconclusive, JMJD2A Tudor 56µM*, PLK1 PBD inh -8% and G9a inh inconclusive.
`CCCCc1ccc(NC(=O)c2cc3c(=O)n4ccccc4nc3n2C)cc1` gave HP1b chromo inh 42%, BAZ2B block 6%, JMJD2A Tudor -7% and G9a inh -22%[59 µM].
Screening O=C(NCCC(=O)N1CCN(c2ccccc2F)CC1)c1ccco1 returned HP1b chromo inh -1%, BAZ2B block -2%, JMJD2A Tudor -4%, PLK1 PBD inh -11%, PI5P4K alpha inh -5 and G9a inh 1%[0.501 µM].
For CN(C)CCCN(C(=O)c1ccc(S(=O)(=O)N(C)Cc2ccccc2)cc1)c1nc2c(F)cccc2s1 the results were HP1b chromo inh -10%, BAZ2B block inconclusive, JMJD2A Tudor inconclusive, PLK1 PBD inh -6%, PI5P4K alpha inh 3 and G9a inh -6%.
CCc1nc2ccccc2c(=O)n1NC(=O)c1c(O)c2ccccc2[nH]c1=O was read as HP1b chromo inh -1%, BAZ2B block inconclusive, JMJD2A Tudor 79µM*, PLK1 PBD inh -10%, PI5P4K alpha inh -6 and G9a inh 82%[59 µM].
`COCc1cc(C)nc2sc3c(c12)NC(c1ccc(O)cc1)N(c1ccc(OC)cc1)C3=O` (stereo not drawn) gave HP1b chromo inh 50%, BAZ2B block 0%, JMJD2A Tudor -14% and G9a inh 28%[59 µM].
CSc1cccc(CNC(=O)CC2C(=O)NCCN2CC(C)(C)C)c1 (stereo not drawn) was read as HP1b chromo inh 29%, BAZ2B block -18%, JMJD2A Tudor -15%, PLK1 PBD inh -27%, PI5P4K alpha inh 0 and G9a inh 40µM*.
Screening COc1cccc(NC(=O)CN2C(=O)c3cccc4cccc2c34)c1 returned HP1b chromo inh 44%, BAZ2B block 2%, JMJD2A Tudor -3% and G9a inh -2%[59 µM].
Screening CC(C)(C)NCC(O)COc1ccc(NC(=O)NC2CCCCC2)cc1 (stereo not drawn) returned G9a inh -37%[12.7 µM].
For O=C1C2C3CCCC3=C3CCCC3C2C(=O)N1c1ccccc1 (stereo not drawn) the results were HP1b chromo inh 20%, BAZ2B block -6%, JMJD2A Tudor 15%, PLK1 PBD inh -13%, PI5P4K alpha inh -2 and G9a inh 20µM*.
COc1ccc(C)cc1NC(=O)C(c1ccccc1)N1CCNC(=O)C1 (stereo not drawn) was read as BAZ2B block -9% and G9a inh 50µM*.
`COc1ccc(N(C(=O)Cn2nnc3ccccc32)C(C(=O)NCc2ccco2)c2ccncc2)cc1` (stereo not drawn) gave HP1b chromo inh -21%, BAZ2B block -7%, JMJD2A Tudor -8%, PLK1 PBD inh 1%, PI5P4K alpha inh -1 and G9a inh inconclusive.
For CC(C)(C)CN1CCNC(=O)C1CC(=O)NCc1cccc(-n2cccn2)c1 (stereo not drawn) the results were HP1b chromo inh 39%, BAZ2B block 6%, JMJD2A Tudor 7%, PLK1 PBD inh -4% and PI5P4K alpha inh 3.
Screening CC1(C)CC(=O)c2sc(NS(=O)(=O)c3ccc(Br)cc3)nc2C1 returned HP1b chromo inh 28%, BAZ2B block -9%, JMJD2A Tudor -6%, PLK1 PBD inh -10%, PI5P4K alpha inh 0 and G9a inh 50µM*.
For O=C(Nc1ccc2c(c1)CCC2)c1cc(S(=O)(=O)Nc2ccc(F)cc2)c(Cl)cc1Cl the results were HP1b chromo inh -4%, BAZ2B block -7%, JMJD2A Tudor inconclusive, PLK1 PBD inh -11%, PI5P4K alpha inh 0 and G9a inh 10µM*.
`C[C@H](CCC(=O)NCC(=O)O)C1CC[C@H]2C3CC[C@@H]4C[C@H](O)CC[C@]4(C)C3C[C@H](O)[C@]12C` (stereo partly drawn) gave G9a inh 31%[59 µM].
